For 11 compounds, residual activity results are on record in ChEMBL document CHEMBL2218924, “A broad activity screen in support of a chemogenomic map for kinase signalling research and drug discovery” (Biochem J, 2013).

As usually defined, the residual activity is the signal under treatment as a percentage of the control signal.

The target of test [1] is T1, Serine/threonine-protein kinase 17A (Homo sapiens) (UniProt Q9UEE5).
T1 sequence (whole entry): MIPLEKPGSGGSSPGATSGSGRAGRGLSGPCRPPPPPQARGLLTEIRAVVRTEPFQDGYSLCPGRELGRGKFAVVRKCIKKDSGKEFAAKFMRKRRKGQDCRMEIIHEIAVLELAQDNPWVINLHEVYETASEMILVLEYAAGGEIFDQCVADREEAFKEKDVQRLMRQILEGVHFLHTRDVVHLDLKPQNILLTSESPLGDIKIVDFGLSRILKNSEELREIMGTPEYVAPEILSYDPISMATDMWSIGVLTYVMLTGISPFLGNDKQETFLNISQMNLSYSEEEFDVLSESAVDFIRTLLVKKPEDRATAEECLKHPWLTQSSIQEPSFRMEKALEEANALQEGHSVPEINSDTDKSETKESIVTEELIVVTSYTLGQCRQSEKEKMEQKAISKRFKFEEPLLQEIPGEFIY
The note with it: at 10 µM.

In test [2] the target is T2, Dual specificity tyrosine-phosphorylation-regulated kinase 2 (Homo sapiens) (UniProt Q92630).
T2 sequence (whole entry): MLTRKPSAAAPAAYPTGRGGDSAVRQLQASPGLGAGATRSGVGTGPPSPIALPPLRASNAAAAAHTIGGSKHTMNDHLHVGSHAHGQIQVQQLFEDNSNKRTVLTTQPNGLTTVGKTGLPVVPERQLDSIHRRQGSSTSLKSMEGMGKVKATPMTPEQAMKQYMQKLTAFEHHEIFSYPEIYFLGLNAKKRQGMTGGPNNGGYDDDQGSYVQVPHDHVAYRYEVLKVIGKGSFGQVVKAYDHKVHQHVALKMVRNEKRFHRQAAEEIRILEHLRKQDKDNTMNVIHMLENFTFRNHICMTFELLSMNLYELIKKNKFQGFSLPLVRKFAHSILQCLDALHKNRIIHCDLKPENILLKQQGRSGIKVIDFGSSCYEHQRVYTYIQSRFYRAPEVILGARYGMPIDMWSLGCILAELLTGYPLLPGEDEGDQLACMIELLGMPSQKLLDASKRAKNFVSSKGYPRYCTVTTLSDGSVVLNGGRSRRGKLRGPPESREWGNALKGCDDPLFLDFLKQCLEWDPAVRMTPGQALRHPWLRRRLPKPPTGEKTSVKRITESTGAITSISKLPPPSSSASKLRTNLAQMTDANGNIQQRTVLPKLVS
The following applies: at 1 µM.

The target of test [3] is T2, Dual specificity tyrosine-phosphorylation-regulated kinase 2 (Homo sapiens). The following applies: at 10 µM.
The target of test [4] is Epidermal growth factor receptor (Homo sapiens) (UniProt P00533). The following applies: at 1 µM.
Test [5] shares this target. The note with it: at 10 µM.
The target of test [6] is T3, Ephrin type-A receptor 1 (Homo sapiens) (UniProt P21709).
T3 sequence (whole entry): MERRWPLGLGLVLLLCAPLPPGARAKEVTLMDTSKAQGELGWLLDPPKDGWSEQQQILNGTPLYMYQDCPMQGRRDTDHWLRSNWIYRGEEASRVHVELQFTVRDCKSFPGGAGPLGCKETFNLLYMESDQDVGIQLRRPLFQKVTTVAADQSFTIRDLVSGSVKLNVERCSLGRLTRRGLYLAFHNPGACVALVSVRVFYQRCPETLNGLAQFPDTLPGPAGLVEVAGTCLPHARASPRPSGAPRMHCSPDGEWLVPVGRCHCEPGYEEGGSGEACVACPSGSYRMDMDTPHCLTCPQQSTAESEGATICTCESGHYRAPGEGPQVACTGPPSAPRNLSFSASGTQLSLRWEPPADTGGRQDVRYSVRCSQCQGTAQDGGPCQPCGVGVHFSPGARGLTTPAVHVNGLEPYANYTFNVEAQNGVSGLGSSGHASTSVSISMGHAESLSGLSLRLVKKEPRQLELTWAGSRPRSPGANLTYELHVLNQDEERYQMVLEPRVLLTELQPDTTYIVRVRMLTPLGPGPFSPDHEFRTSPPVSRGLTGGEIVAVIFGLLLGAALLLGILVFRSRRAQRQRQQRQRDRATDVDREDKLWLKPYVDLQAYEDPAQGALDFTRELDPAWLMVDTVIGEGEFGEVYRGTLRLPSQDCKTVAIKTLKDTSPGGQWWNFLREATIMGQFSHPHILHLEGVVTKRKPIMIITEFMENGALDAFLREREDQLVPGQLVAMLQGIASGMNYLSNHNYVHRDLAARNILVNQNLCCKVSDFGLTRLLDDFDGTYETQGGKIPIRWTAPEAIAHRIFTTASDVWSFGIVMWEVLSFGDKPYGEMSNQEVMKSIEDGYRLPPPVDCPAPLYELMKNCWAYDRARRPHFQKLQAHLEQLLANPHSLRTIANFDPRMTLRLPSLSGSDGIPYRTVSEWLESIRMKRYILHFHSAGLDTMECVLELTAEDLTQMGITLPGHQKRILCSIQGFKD
The note with it: at 1 µM.

Test [7] has as its target T3, Ephrin type-A receptor 1 (Homo sapiens). The following applies: at 10 µM.
The target in test [8] is Ephrin type-A receptor 2 (Homo sapiens) (UniProt P29317). The following applies: at 1 µM.
Test [9] has the same target. The following applies: at 10 µM.
In test [10] the target is T4, Ephrin type-A receptor 3 (Homo sapiens) (UniProt P29320).
T4 sequence (whole entry): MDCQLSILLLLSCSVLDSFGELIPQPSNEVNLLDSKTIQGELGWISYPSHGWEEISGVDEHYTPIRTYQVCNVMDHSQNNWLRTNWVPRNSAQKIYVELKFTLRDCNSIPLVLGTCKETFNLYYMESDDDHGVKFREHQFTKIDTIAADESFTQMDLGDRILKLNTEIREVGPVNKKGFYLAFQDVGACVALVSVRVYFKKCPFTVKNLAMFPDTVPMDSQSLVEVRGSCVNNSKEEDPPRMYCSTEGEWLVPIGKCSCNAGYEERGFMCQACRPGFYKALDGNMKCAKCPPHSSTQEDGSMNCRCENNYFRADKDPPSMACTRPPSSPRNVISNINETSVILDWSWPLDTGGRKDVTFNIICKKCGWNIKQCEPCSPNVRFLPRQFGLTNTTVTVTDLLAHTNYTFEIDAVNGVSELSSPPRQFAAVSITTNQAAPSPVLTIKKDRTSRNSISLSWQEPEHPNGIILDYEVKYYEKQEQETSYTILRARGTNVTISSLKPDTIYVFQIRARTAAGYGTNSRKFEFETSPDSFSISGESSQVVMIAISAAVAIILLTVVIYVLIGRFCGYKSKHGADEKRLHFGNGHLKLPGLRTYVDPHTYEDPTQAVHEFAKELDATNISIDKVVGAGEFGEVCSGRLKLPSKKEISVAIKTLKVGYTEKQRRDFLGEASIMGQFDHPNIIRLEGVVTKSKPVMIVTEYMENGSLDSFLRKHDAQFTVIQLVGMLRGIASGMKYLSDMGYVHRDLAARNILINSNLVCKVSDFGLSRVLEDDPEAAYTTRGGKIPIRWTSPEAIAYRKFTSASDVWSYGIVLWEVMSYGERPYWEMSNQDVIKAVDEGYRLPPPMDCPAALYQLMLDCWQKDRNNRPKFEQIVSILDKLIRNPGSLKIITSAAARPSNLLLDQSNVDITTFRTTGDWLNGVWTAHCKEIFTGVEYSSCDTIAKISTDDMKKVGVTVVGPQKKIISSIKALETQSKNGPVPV
The following applies: at 1 µM.

Chain of Ephrin type-A receptor 2 (Homo sapiens) (P29317 whole entry): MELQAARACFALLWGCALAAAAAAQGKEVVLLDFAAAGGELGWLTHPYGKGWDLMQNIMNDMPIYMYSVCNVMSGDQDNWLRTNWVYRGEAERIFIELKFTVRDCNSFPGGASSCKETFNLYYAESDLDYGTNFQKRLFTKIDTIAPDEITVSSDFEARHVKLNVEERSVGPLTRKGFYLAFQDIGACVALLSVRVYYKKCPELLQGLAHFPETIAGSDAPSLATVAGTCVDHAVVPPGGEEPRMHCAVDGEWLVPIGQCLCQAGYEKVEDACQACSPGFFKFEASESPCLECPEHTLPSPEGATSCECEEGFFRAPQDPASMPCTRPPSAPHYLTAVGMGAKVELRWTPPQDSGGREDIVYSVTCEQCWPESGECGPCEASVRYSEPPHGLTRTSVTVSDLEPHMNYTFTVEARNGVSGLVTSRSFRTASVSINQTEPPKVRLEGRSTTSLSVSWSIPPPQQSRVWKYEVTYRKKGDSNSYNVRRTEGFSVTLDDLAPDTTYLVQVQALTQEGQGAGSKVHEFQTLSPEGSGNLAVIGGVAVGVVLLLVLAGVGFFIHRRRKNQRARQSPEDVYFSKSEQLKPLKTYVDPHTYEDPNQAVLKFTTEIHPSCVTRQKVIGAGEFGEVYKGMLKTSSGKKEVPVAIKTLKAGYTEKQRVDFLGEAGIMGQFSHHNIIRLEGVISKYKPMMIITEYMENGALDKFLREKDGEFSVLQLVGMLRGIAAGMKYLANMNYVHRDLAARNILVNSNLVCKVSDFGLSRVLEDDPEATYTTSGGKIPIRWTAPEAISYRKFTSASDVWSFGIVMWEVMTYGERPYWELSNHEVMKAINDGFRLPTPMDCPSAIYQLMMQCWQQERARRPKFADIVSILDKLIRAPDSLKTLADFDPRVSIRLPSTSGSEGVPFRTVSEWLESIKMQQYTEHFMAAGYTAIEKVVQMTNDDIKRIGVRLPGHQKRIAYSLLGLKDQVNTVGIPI
Chain of Epidermal growth factor receptor (Homo sapiens) (P00533 whole entry): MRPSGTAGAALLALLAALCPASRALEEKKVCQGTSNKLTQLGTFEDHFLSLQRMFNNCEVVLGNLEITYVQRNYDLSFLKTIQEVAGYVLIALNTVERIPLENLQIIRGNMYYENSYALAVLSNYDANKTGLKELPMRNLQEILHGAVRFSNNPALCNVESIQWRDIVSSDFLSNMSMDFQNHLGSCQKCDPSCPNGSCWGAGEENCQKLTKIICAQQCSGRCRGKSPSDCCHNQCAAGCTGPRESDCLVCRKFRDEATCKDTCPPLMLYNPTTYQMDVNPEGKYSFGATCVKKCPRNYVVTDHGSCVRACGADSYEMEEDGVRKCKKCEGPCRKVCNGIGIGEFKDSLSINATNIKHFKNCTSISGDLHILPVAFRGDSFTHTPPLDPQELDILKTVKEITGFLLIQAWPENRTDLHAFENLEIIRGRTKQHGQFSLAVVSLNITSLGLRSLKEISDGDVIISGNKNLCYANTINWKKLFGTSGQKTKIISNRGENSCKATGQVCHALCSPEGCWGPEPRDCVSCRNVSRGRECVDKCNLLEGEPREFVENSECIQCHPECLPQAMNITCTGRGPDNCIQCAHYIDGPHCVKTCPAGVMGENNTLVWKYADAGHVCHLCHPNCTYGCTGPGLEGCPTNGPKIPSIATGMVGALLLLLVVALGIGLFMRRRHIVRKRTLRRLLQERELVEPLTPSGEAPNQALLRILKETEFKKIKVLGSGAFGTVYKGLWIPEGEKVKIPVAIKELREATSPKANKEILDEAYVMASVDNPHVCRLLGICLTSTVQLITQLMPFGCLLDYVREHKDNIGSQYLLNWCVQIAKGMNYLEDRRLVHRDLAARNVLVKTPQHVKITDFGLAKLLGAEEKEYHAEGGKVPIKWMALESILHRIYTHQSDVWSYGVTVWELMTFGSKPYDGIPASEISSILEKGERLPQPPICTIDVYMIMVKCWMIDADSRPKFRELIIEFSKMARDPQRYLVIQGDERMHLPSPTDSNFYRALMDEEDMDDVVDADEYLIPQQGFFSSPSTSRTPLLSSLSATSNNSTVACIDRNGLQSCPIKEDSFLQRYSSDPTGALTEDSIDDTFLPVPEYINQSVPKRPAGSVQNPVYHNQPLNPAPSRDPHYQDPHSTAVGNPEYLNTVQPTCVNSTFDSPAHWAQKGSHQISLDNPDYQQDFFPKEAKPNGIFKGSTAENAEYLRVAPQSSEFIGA

Take `CCOc1cc2ncnc(Nc3cccc(Br)c3)c2cc1OCC`: the residual activity in test [1] was 60%; in test [2], 92%; in [3], 58%; in [4] it was -5%; in test [5], -4%; in [6] it was 32%. Besides, the residual activity is 4% in [7], 85% in test [8], 18% in test [9] and 81% in test [10].

Consider `O=C1NC(=O)/C(=C/c2ccc3c(c2)OC(F)(F)O3)S1`, for which the residual activity in test [1] is 99%; in test [2], 86%; in test [3] it was 65%; in test [4] it was 116%; in test [5], 119%; in [6], 93%. For the same compound, the residual activity in test [7] worked out at 96%; in test [8], 107%; in [9] it was 115%; in [10], 103%.

With `Cc1ccc(NC2=CC(=O)c3sc(C)nc3C2=O)cc1`, the residual activity turned out to be 81% in [1]; 85% in [2]; 100% in test [3]; 95% in test [6]; 91% in [7]; 95% in test [8]. Also, the residual activity was found to be 102% in test [9] and 92% in [10].

For `CC(C)n1cnc2/c(=N/c3cccc(Cl)c3)nc(NCCO)[nH]c21`, the residual activity in test [1] came out at 83%; in test [2], 95%; in test [3], 69%; in [6] it was 86%; in test [7], 42%; in [8] it was 82%. Moreover, the residual activity in test [9] was found to be 65%; in test [10], 82%.

`Cc1cc2ncc(-c3ccccc3)nc2cc1C`: the residual activity in [1] is 95%; in test [2] it was 85%; in test [3], 105%; in test [6], 96%; in test [7], 105%; in test [8], 109%. Further, the residual activity amounted to 97% in [9] and 103% in [10].

With `CN(C)c1ccc(/C=C2\C(=O)Nc3ccccc32)cc1`, the residual activity in test [1] amounted to 6%; in test [2] it was 98%; in test [3] it was 98%; in test [6], 100%; in test [7], 102%; in test [8], 123%. Also, the values for the residual activity in test [9] and in test [10] were 107% and 99%, respectively.

`NC(=O)c1ccc2[nH]c(-c3ccc(Oc4ccc(Cl)cc4)cc3)nc2c1`: the residual activity in test [1] turned out to be 42%; in [2], 87%; in test [3] it was 53%; in test [4], 111%; in test [5], 115%; in test [6], 96%. Also, the residual activity in [7] was 85%; in [8], 100%; in [9], 116%; in [10] it was 100%.

As for `Cc1nc(-c2ccccc2)c(-c2ccncc2)o1`, the residual activity was determined as 77% in test [1]; 99% in test [2]; 87% in [3]; 103% in [6]; 81% in test [7]; 93% in test [8]. The residual activity amounted to 59% in [9] and 92% in test [10].

For `O=C(Nc1cccc(Nc2cc(Nc3cccc(C(F)(F)F)c3)ncn2)c1)C1CC1`, the residual activity is 50% in test [1]; 97% in test [2]; 99% in [3]; -2% in test [4]; -3% in [5]; 82% in test [6]. Besides, the residual activity in test [7] turned out to be 90%; in test [8], 108%; in test [9] it was 98%; in test [10], 115%.

Consider `COc1cc2ncnc(Nc3ccc(NC(=O)c4ccccc4)cc3)c2cc1OC`, for which the residual activity in test [1] came to 78%; in [2], 98%; in [3], 98%; in [6], 107%; in test [7] it was 106%.

For the compound `Oc1n[nH]c2nnc(-c3c(-c4ccccc4)nn4ccccc34)cc12`, the residual activity turned out to be 34% in test [1]; 99% in test [2]; 95% in [3]; 93% in test [6]; 79% in test [7]; 92% in test [8]. Also, the residual activity in [9] is 109%; in test [10] it was 94%.
